Assay results from PubChem BioAssay (EPA / NIEHS).
Records with an inconclusive call do not appear. More than one record can exist for a structure, and the calls need not agree. Active and inactive are the calls of the source. How the source made its calls, unless noted: active means hit-call score of the fitted dose curve at least 0.9, where 1 is the maximum; inconclusive means response in the unintended direction; inactive means score below 0.9.

Legend:
[1] = CEETOX_H295R_MTT_cell_viability: Viability Assessment in the CeeTox HT-H295R MTT Assay (AID 2283718; active means hit-call score of the fitted dose curve at least 0.9, where 1 is the maximum; inactive means score below 0.9)
Outline: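 Human H295R adrenal cells, prestimulated 48 h with 10 uM forskolin, were exposed 48 h to chemicals in 0.1% DMSO. Viability was measured in the same wells by MTT (0.5 mg/ml, 4 h, 37 C), absorbance 570/650 nm, as percent of controls.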

[2] = system: zebrafish Androgen Receptor (AR), gene 100005148; assay: ATG_zfAR_XSP1: Attagene TRANS-FACTORIAL Multi-Species (XSP1) HepG2 Assay for zebrafish Androgen Receptor (AR) (AID 2283771)
Outline: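 Gain-of-signal versus DMSO was measured as reporter transcripts quantified by RT-PCR, fluorescent labelling and capillary electrophoresis after 24 h chemical exposure. The cells were HepG2 expressing a chimeric zebrafish AR-GAL4, co-stimulated with 3 nM 6-alpha-fluorotestosterone.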

[3] = target: zebrafish Estrogen Receptor (ESR1), esr1 (gene 259252) (UniProt P57717); assay: ATG_zfER1_XSP1: Attagene TRANS-FACTORIAL Multi-Species (XSP1) HepG2 Assay for zebrafish Estrogen Receptor (ESR1) (AID 2283772)
Outline: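 Transfect HepG2 with GAL4-UAS multi-reporter constructs; treat 24 h (medium carries 3 nM 6-alpha-fluorotestosterone); extract RNA, reverse-transcribe, PCR-amplify, FAM-label, digest with HpaI; resolve by capillary electrophoresis and compare against DMSO baseline.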

[4] = system: zebrafish Estrogen Receptor (ESR2B), gene 317733; assay: ATG_zfER2b_XSP1: Attagene TRANS-FACTORIAL Multi-Species (XSP1) HepG2 Assay for zebrafish Estrogen Receptor (ESR2B) (AID 2283773)
Outline: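 Multiplexed TRANS format in transfected HepG2 liver cells, chimeric NR-Gal4 from zebrafish ESR2B. 24 h dosing; medium contains 3 nM 6-alpha-fluorotestosterone. mRNA induction by RT-PCR/CE, positive direction vs DMSO.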

[5] = system: frog Estrogen Receptor (ESR2), gene 100174814; assay: ATG_frER2_XSP1: Attagene TRANS-FACTORIAL Multi-Species (XSP1) HepG2 Assay for frog Estrogen Receptor (ESR2) (AID 2283774)
Outline: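 HepG2, transient MRTU transfection (GAL4-UAS reporters, exogenous NR-Gal4 chimeras); 24 h compound exposure; 3 nM 6α-fluorotestosterone co-added; total RNA → RT-PCR → 6-FAM primer extension → HpaI → CE. Positive direction vs DMSO.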

[6] = ACEA_AR_agonist_AUC_viability: ACEA Biosciences xCELLigence Real-Time Cell Analysis on Androgen Receptor Agonism for Viability (AID 2283775);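 on AC50: viability read 80 hours after compound addition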
Outline: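 Viability endpoint from xCELLigence impedance in 22Rv1 prostate cells at 80 h. Eight-point series, 100 uM maximum final.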

[7] = Tanguay_ZF_120hpf_ActivityScore_legacy: (Legacy) Oregon State University Tanguay Lab 120 Hour Post-fertilization zebrafish Assay Score for Activity (AID 2283742);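 on AC50: dechorionated Tropical 5D wild-type zebrafish embryos held singly per well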
Outline: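 Dechorionated 5D embryos, one per well, static exposure 6–120 hpf, 28C, sealed and dark; final DMSO 0.64% (vol/vol). Brightfield binary scoring of mortality plus 18 endpoints; gain-of-signal fit versus DMSO baseline.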

[8] = STM_H9_OrnithineISnorm_perc: Stemina devTOX quickPredict H9 human embryonic stem cell (hESC)-based Assay for Ornithine (ORN) Metabolite Biomarker, Normalized (AID 2283712; active means hit-call score of the fitted dose curve at least 0.9, where 1 is the maximum; inactive means score below 0.9;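 further: ornithine released into spent medium during last day measured by mass spectrometry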)
Outline: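 Metabolite endpoint from spent media of pluripotent H9 cells treated 72 h with daily re-feeding; ornithine measured by UPLC-HRMS against its 13C spike-in and referenced to the median 0.1% DMSO vehicle response.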

[9] = STM_H9_CystineISnorm_perc: Stemina devTOX quickPredict H9 human embryonic stem cell (hESC)-based Assay for Cystine (CYSS) Metabolite Biomarker, Normalized (AID 2283713; active means hit-call score of the fitted dose curve at least 0.9, where 1 is the maximum; inactive means score below 0.9)
Outline: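 Normalized cystine level in conditioned medium from the final 24h of a 72h treatment of pluripotent H9 cells (daily media and compound renewal). Quantified by UPLC-HRMS with C13-labeled internal standard; scaled to median of 0.1% DMSO vehicle wells.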

[10] = STM_H9_OrnCyssISnorm_ratio: Stemina devTOX quickPredict H9 human embryonic stem cell (hESC)-based Assay for Ornithine (ORN):Cystine (CYSS) Ratio (AID 2283714)
Outline: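 UPLC-HRMS of spent media: ORN/CYSS ratio of internal-standard-normalized percentages, DMSO (0.1%) baseline. Pluripotent H9 hESCs, 72h exposure, daily re-dosing with fresh media; last 24h media collected.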

[11] = ArunA_CellTiter_hNP: Viability Assessment in the ArunA Biomedical's Oris Neural Crest (hNC) Cell Migration Assay (AID 2283753)
Outline: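 Viability read with CellTiter 96 Aqueous One after 72 h chemical exposure of human hNP1 neuroprogenitors, which were plated on Matrigel in LIF/bFGF medium 16 h beforehand. Endpoint fitted in positive direction relative to DMSO.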

[12] = ArunA_Migration_hNP: ArunA Biomedical's Oris Neuroprogenitor (hNP) Cell Migration Assay (AID 2283754)
Outline: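 Readout is calcein-AM fluorescence (ex494/em517) of cells migrating into the detection zone, relative to DMSO. hNP1 cells (H9-derived) grown on Matrigel behind stoppers 16 h, then stoppers pulled and chemical applied 72 h; cytochalasin D as control.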

[13] = ArunA_NOG_NucleusCount: ArunA Biomedical's Neurite Outgrowth (NOG) Assay for Nucleus Count (AID 2283756)
Outline: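 Viable neuron count, from Hoechst nuclei passing size and intensity gates, imaged at 20x on differentiated H9-derived human neurons. Exposure lasted 48 h from seeding; activity was scored relative to DMSO.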

[14] = ArunA_NOG_NeuritesPerNeuron: ArunA Biomedical's Neurite Outgrowth (NOG) Assay for Neurites Per Neuron (AID 2283758)
Outline: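 Differentiated human H9-derived neurons exposed to chemicals for 48 h from seeding, then stained with Hoechst and βIII-tubulin/DyLight 488. Automated imaging counted neurites (processes >10 um) per valid neuron; loss of signal versus DMSO scored.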

[15] = ArunA_NOG_BranchPointsPerNeurite: ArunA Biomedical's Neurite Outgrowth (NOG) Assay for Branch Points Per Neurite (AID 2283759)
Outline: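 Automated image analysis traced neurites (processes >10 um) from valid cell bodies after Hoechst and βIII-tubulin staining. hNN cells from H9 embryonic stem cells, 48 h exposure. Fitted bidirectionally against DMSO.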

Chain of zebrafish Estrogen Receptor (ESR1), esr1 (gene 259252) (P57717 whole entry, looked up, the tested form may be a part): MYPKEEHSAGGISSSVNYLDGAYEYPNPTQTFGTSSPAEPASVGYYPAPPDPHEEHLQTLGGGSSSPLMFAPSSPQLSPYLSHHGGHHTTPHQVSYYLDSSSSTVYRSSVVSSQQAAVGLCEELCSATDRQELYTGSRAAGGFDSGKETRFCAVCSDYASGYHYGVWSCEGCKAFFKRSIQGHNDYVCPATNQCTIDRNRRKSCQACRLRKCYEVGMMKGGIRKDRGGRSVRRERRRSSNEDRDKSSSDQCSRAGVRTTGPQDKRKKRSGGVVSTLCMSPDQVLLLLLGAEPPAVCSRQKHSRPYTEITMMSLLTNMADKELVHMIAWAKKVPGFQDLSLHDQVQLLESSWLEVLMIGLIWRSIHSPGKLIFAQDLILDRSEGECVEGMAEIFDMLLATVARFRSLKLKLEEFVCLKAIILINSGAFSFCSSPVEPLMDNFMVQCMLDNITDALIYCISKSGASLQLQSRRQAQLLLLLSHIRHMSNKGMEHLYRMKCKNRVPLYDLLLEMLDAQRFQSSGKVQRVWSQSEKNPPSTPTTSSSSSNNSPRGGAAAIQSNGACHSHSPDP

## CCCCCCCCC(=O)NCc1ccc(O)c(OC)c1
[1]
  outcome: inactive

## ClC(Cl)=C(Cl)C(Cl)=C(Cl)Cl
[1]
  outcome: inactive

## CC1(C)CCC(Cc2ccc(Cl)cc2)C1(O)Cn1cncn1 (stereo not drawn)
[1]
  outcome: inactive
[2]
  AC50: 165 µM (active)
[3]
  outcome: inactive
[4]
  AC50: 27.7 µM (active)
[5]
  AC50: 26.3 µM (active)
[6]
  outcome: inactive

## Cn1sc(Cl)cc1=O
[1]
  outcome: inactive
[7]
  AC50: 39.8 µM (active)
[6]
  AC50: 77.2 µM (active)

## COc1cc(-c2ccc(N)c(OC)c2)ccc1N
[1]
  outcome: inactive
[7]
  AC50: 3.57 µM (active)
  outcome: inactive
[6]
  AC50: 27.1 µM (active)

## ClC1(Cl)C2(Cl)C3(Cl)C4(Cl)C(Cl)(Cl)C5(Cl)C3(Cl)C1(Cl)C5(Cl)C24Cl (stereo not drawn)
[8]
  outcome: inactive
[9]
  outcome: inactive
[10]
  AC50: 0.346 µM (active)
[7]
  outcome: inactive
[11]
  outcome: inactive
[12]
  outcome: inactive
[13]
  outcome: inactive
[14]
  outcome: inactive
[15]
  outcome: inactive
[6]
  outcome: inactive

## CC12CC1(C)C(=O)N(c1cc(Cl)cc(Cl)c1)C2=O (stereo not drawn)
[8]
  AC50: 61 µM (active)
[9]
  AC50: 50 µM (active)
[10]
  AC50: 50 µM (active)
[1]
  outcome: inactive
[7]
  outcome: inactive
[2]
  outcome: inactive
[3]
  outcome: inactive
[4]
  AC50: 60.6 µM (active)
[5]
  AC50: 24.7 µM (active)
[6]
  outcome: inactive

## CCN1CCC2(CC1)COc1cc3c(cc12)N(C(=O)c1ccc(-c2ccc(-c4nnc(C)o4)cc2C)cc1)CC3
[8]
  AC50: 8.53 µM (active)
[9]
  AC50: 3.56 µM (active)
[10]
  AC50: 7.61 µM (active)
[7]
  outcome: inactive
[6]
  AC50: 9.92 µM (active)

## CCOP(=S)(OCC)SCSP(=S)(OCC)OCC
[1]
  outcome: inactive
[7]
  outcome: inactive
[6]
  outcome: inactive

## CC(C)(c1ccc(OCC2CO2)cc1)c1ccc(OCC2CO2)cc1 (stereo not drawn)
[10]
  outcome: inactive
[6]
  outcome: inactive

## CN(CCCC(=O)c1cccnc1)N=O
[1]
  outcome: inactive

## O=C(Nc1ccc2[nH]ccc2c1)c1cc2cc(F)ccc2n1Cc1cccc(F)c1
[8]
  AC50: 3.5 µM (active)
[9]
  AC50: 1.27 µM (active)
[10]
  AC50: 1.28 µM (active)
[1]
  outcome: inactive
[7]
  outcome: inactive
[6]
  AC50: 14.5 µM (active)

## CC(=O)[O][Hg][c]1ccccc1
[8]
  AC50: 0.476 µM (active)
[9]
  AC50: 0.287 µM (active)
[10]
  AC50: 0.311 µM (active)
[7]
  AC50: 0.111 µM (active)
[6]
  AC50: 1.68 µM (active)

## CCOP(=S)(OCC)SCCS(=O)(=O)CC
[1]
  outcome: inactive

## C=CC(=O)N(C)C
[1]
  outcome: inactive

## C1CCC(NC2CCCCC2)CC1
[1]
  outcome: inactive

## O=C(O)C(Cl)(Cl)Cl
[8]
  outcome: inactive
[9]
  outcome: inactive
[7]
  outcome: inactive
